# This is a sample that favours compounds with a hit; in the whole collection about 2.4% have one here.
# Pf gametocyte: late stage P. falciparum gametocyte viability inhibitors, primary screen, ATP luminescence, HTS | P. falciparum stage V gametocytes, 24 h | inhibition, % at 10.9 µM | actives 0.065% (n = 150,000) | AID 743093, 2013;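 active = inhibition above the mean plus 3 SD of compounds within the control limits, set per campaign, cut at about 38% in these data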;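 note: 0% = DMSO wells and 100% = medium only without gametocytes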
# MEKK2wt PB1 HTS: modulators of MEK5 binding to wildtype MEKK2, primary screen, biochemical, multiplex bead flow cytometry, Alexa488-MEK5; Mitogen-activated protein kinase kinase kinase 2 (Homo sapiens), Q9Y2U5; Alexa488-MEK5 binding to MEKK2 WT; actives lie on both sides; binding response (% of control), % at 10 µM; actives 1.1% (n = 290,000); in the data active = binding response below about 67% or above about 130%
# MEKK2mut PB1 HTS: MEK5 binding signal on mutant MEKK2 PB1, primary screen, biochemical, multiplex bead flow cytometry, Alexa488-MEK5 | Alexa488-MEK5 binding to MEKK2 mutant | percent response, % at 10 µM | actives 0.35% (n = 290,000) | AID 1530, 2009; in the data active = percent response above about 24%, passing the limit was not always enough
# Arbovirus anti: antivirals against arbovirus infection, primary screen, cell-based, full library, 10K replicate subset | arbovirus infection cell-based antiviral screen | inhibition, % at 10 µM | actives 0.37% (n = 200,000) | AID 1251, 2008; in the data active = inhibition above about 30%
# MEKK3 PB1 HTS: modulators of MEKK3-MEK5 PB1 binding, primary screen, biochemical, wildtype MEKK3, multiplex bead flow cytometry, Alexa488-MEK5. bead-based flow cytometry, Alexa488-MEK5 binding to MEKK3; actives lie on both sides; 0 = blocked by unlabeled MEK5, 100 = vehicle. binding response (% of control), % at 10 µM. actives 1.4% (n = 290,000);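 active = binding response more than 3 SD above or below the average of its plate-row segment, actives on both sides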;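 note: Alexa488 bead fluorescence after subtracting the streptavidin-only scavenger bead signal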
# Target sequence (Q99759 whole entry, looked up): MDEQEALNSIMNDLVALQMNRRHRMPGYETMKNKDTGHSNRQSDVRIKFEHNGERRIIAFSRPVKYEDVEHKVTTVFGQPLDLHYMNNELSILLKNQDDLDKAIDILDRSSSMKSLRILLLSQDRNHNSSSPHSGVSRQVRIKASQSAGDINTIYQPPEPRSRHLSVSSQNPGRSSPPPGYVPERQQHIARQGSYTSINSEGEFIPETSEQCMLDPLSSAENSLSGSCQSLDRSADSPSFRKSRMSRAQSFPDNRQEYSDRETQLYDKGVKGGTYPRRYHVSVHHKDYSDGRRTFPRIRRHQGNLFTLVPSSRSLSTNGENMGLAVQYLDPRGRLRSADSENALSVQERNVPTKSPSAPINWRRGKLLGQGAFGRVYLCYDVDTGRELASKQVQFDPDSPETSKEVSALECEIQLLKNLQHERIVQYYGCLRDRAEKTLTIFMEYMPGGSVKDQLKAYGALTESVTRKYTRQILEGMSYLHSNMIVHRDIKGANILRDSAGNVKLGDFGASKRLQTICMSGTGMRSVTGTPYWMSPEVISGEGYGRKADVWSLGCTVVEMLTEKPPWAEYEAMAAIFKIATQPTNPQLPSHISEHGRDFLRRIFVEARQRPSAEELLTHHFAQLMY
# Active calls of the source: *; . = not tested or not shown; [ ] = dose if it differs, or a comment.
SMILES,Pf gametocyte,MEKK2wt PB1 HTS,MEKK2mut PB1 HTS,Arbovirus anti,MEKK3 PB1 HTS
O=C(NCCCN1CCOCC1)c1ccc(/C=C2\Oc3ccccc3N(Cc3ccccc3F)C2=O)cc1,.,133,22,.,105
CCCCc1nn2c(N)c(/C=C3\C=Nc4ccccc43)c(=O)nc2s1,.,91,-4,33*,89
CCN(CC)S(=O)(=O)c1ccc(N2CCOCC2)c(NC(=O)c2cccc3ccccc23)c1,14,101,-1,3,91
N#C/C(=C/c1ccc(N2CCCCC2)o1)C(=O)Nc1ccc(Cl)cc1,14,88,4,3,93
NC(=O)c1cc(NC(=O)CCCc2nc3ccccc3s2)cc(C(N)=O)c1,-12,104,1,.,103
CC(=O)c1ccc(C(=O)N2CCCC(N3CCN(c4ccc(F)cc4)CC3)C2)s1 (centres undefined),.,102,-4,.,98
Cc1ccc2nc(N(CCN(C)C)C(=O)c3ccc4ccccc4c3)sc2c1,.,130,14,.,105
Fc1ccccc1N1CCN(c2ncnc3[nH]ncc23)CC1,-11,.,.,43*,.
Cn1cnc2cc(NC(=O)COc3ccccc3)ccc21,.,96,-5,.,99
CCOC(=O)c1nn(-c2ccc(Cl)cc2)c2nc(Nc3ccccc3)cc(=O)n12,.,.,.,42*,.
Cc1ccc(S(=O)(=O)N2CCCCC2C)cc1[N+](=O)[O-] (centres undefined),.,107,7,.,105
CCN1CCN(CCCNC(=O)c2ccc(/C=C3/Oc4ccccc4N(Cc4cccc(C)c4)C3=O)cc2)CC1,.,169*,34*,.,105
CCn1c(C)c(C)c2cc(C(=O)NCCCN3CCCCC3C)ccc21 (centres undefined),.,17*,41*,.,103
CCC1(C)Cc2c(sc(NC(=S)NC(=O)c3ccccc3)c2C#N)CO1 (centres undefined),-4,98,-1,12,87
CCOC(=O)C1CCN(c2ccc(Cl)nn2)CC1,-13,-3.0*,4,5,105
COc1ccc(C(=O)NCC(=O)N/N=C(C)\C=C\c2ccccc2)cc1OC,29,91,-4,-3,95
Nc1ccc(Sc2cc(Cl)nc(N)n2)cc1,.,99,-2,1,101
COc1ccc(C(CCNCc2ccccc2)c2ccc(F)cc2)cc1 (centres undefined),.,103,5,-21,94
O=C(CSCc1ccc(Cl)cc1)Nc1cccc(C(=O)Nc2ccccc2C(=O)O)c1,-26,99,-4,36*,98
CC(C)[C@H](NC(=O)NCc1ccc(F)cc1)C(=O)O,8,103,-5,.,97
O=C1/C(=C/C=C/c2ccco2)SC(=S)N1c1ccc(O)cc1,-26,62*[inhibitor],-22,.,87
O=C(COC(=O)c1ccc(NS(=O)(=O)c2cccs2)cc1)Nc1nc2c(F)c(F)c(F)cc2s1,.,96,0,34*,100
CC(C)Sc1nsc2nc(=O)c(/C=C3\C=Nc4ccccc43)c(N)n12,-5,85,-10,34*,87
CC(=O)c1ccc(N2CCN(C(=O)/C=C/c3cccs3)CC2)cc1,-4,101,-1,5,110
C=CCn1cc(CN2CCC(C(=O)Nc3cccc(-c4cccc(F)c4)c3)CC2)c(C)n1,.,135*,16,.,105
SMILES,Pf gametocyte,MEKK2wt PB1 HTS,MEKK2mut PB1 HTS,Arbovirus anti,MEKK3 PB1 HTS
Cc1nnc(SCC(=O)N2CCc3ccccc32)s1,.,102,5,39*,102
CCn1c(C)c(C)c2cc(C(=O)NCCCN3CCCC3)ccc21,.,144*,14,.,104
CCOC(=O)c1c(CSC(=N)N)n(-c2ccc(Br)cc2)c2cc(Br)c(OC(C)=O)cc12,.,143*,17,-35,103
Cc1ccc(O)c(-c2cc(C(=O)Nc3ccc(S(=O)(=O)Nc4nc(C)cc(C)n4)cc3)[nH]n2)c1,2,98,0,35*,84
O=C(NCCN1C(=O)S/C(=C/c2cccnc2)C1=O)C1CC(=O)N(Cc2ccccc2)C1 (centres undefined),4,100,-1,30*,108
Cc1cccc(CCNC(=O)c2cc(S(=O)(=O)N3CCCCC3)c[nH]2)c1,.,95,0,.,97
COc1ccc(C(=O)c2cc([N+](=O)[O-])ccc2N2CCCC2)cc1,14,106,1,-11,132*
COc1ccc(Cl)cc1C(=O)CSc1nnnn1C1CCCCC1,43*,94,-2,-4,99
COc1ccc(C(=O)N[C@H](C(=O)Nc2nc3ccccc3[nH]2)C(C)C)cc1,-6,104,2,-6,103
O=C(NNC(=O)c1cccs1)c1ccc([N+](=O)[O-])cc1,-25,119,1,35*,124
C#CCOCCOCCOCCNc1nc(N2CCN(C(=O)[C@H](CCC(=O)O)n3cc(C(N)[C@H](C)CC)nn3)CC2)nc(N2CCN(C(=O)[C@H](Cc3cc4ccccc4[nH]3)n3cc(C(N)[C@H](C)CC)nn3)CC2)n1 (some centres undefined),.,101,1,1,101
CC1CN(C(=O)CSc2cn(CC(=O)N3CCOCC3)c3ccccc23)CC(C)O1 (centres undefined),.,102,2,.,101
Cc1ccc(NC(=O)/C(=C/C=C/c2ccccc2)NC(=O)c2ccccc2)cc1,8,108,39,30*,104
CCN(CC)c1ccc(/C=C(\C#N)c2ccccn2)cc1,.,96,-1,-16,99
Cc1ccc(NC(=O)Cn2c(O)c(N=NC(N)=S)c3ccccc32)cc1,.,109,13,.,109
COc1cccc(NC(=O)CN(C)C(=O)c2c(-c3ccccc3)noc2C)c1,.,104,4,.,101
CCOc1ccc(-n2nnnc2SCC(=O)NNC(=O)c2ccco2)cc1,-23,102,6,-4,99
O=C(NC1=NCCS1)c1ccc(Cl)c(S(=O)(=O)N2CCCC2)c1,.,98,0,32*,99
Cc1ccc(S(=O)(=O)Nc2cccc3ncccc23)s1,.,-1.0*[inhibitor],-9,-46,1.0*[inhibitor]
OCCNc1nc(Nc2ccccc2)nc2ccccc12,.,110,3,34*,110
COc1cc(/C=N/NC(=O)c2ccc(O)cc2)ccc1OCC(=O)N1CC(C)OC(C)C1 (centres undefined),-7,91,-11,.,91
COc1cc(/C(C)=N/NC(=O)CN2CCN(S(=O)(=O)c3ccc(C)cc3)CC2)ccc1O,39*,99,-4,.,95
COc1ccc(CNC(=O)C2CCN(C(=O)c3csc(Nc4ccc(C)cc4)n3)CC2)cc1,.,106,3,.,106
Cn1cnnc1SCC(=O)Nc1ccc(OCc2ccccc2)cc1,-33,102,-2,-8,90

# Bioassay records: PubChem BioAssay, several laboratories
